{"source": "PubChem BioAssay (NCATS)"}
{"experiment": "qHTS profiling of the MIPE4 collection as inhibitors of Plasmodium falciparum (DD2) proliferation (AID 743345)", "conditions": "P. falciparum Dd2 in erythrocytes, SYBR Green DNA, 72 h; at 28.5 µM (top of the series) unless noted", "how_it_was_run": "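Parasite DNA was quantified by SYBR Green I fluorescence (ex 485, em 535 nm) after overnight lysis in saponin/Triton buffer at room temperature. Cultures at 0.3% parasitemia and 2.5% hematocrit were first exposed to compound for 72 h at 37 C; signals were normalised to artemisinin (0.29 uM) and vehicle wells.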", "units": {"parasite growth remaining, % of DMSO control (lower = more inhibition)": "%"}}
{"smiles": "C[N+](C)([O-])CCNc1ccc(NCC[N+](C)(C)[O-])c2c1C(=O)c1c(O)ccc(O)c1C2=O", "parasite growth remaining, % of DMSO control (lower = more inhibition)": 13.5}
{"smiles": "O=C(NNC(=O)c1ccc(CNS(=O)(=O)c2ccc(F)c(Cl)c2)cc1)c1ccccc1", "parasite growth remaining, % of DMSO control (lower = more inhibition)": 87.9}
{"smiles": "COc1ccc(C(C)=O)c(O)c1", "parasite growth remaining, % of DMSO control (lower = more inhibition)": 98.8}
{"smiles": "CC(C)NC[C@@H](C(=O)N1CCN(c2ncnc3c2[C@H](C)C[C@H]3O)CC1)c1ccc(Cl)cc1", "parasite growth remaining, % of DMSO control (lower = more inhibition)": 64.9}
{"smiles": "C=C(C)[C@@H]1CC[C@]2(C(=O)O)CC[C@]3(C)[C@H](CC[C@@H]4[C@@]5(C)CC[C@H](O)C(C)(C)[C@@H]5CC[C@]43C)[C@@H]12", "parasite growth remaining, % of DMSO control (lower = more inhibition)": 20.6}
{"smiles": "C[C@@H]1C(=O)O[C@H]2CC34[C@H]5C[C@@H](C(C)(C)C)C36[C@H](OC(=O)[C@@H]6O)O[C@@]4(C(=O)O5)[C@]21O", "note": "(some centres not stated)", "parasite growth remaining, % of DMSO control (lower = more inhibition)": 97.7}
{"smiles": "c1coc(CNc2ncnc3nc[nH]c23)c1", "parasite growth remaining, % of DMSO control (lower = more inhibition)": 26.3}
